Reference: the supplement of paper PMC6992640
Where a name gives a salt, the structure may show the parent alone. ± gives the standard deviation of the averaged measurements.

Assays:
Assay in all cases: cell viability (% of vehicle); higher = less cytotoxic
Details in all cases: 10 µM; 72 h
[1] = test system: HCI01 (cells of a triple-negative basal-like breast cancer xenograft)
[2] = test system: HCI03 (cells of an ER-positive luminal breast cancer xenograft)
[3] = test system: HCI09 (cells of a triple-negative luminal androgen receptor type breast cancer xenograft)
[4] = test system: HCI11 (cells of an ER-positive luminal breast cancer xenograft)
[5] = test system: HCI16 (cells of a triple-negative basal-like breast cancer xenograft)
[6] = test system: UCD52 (cells of a triple-negative basal-like breast cancer xenograft)
[7] = test system: WHIM2 (cells of a triple-negative basal-like breast cancer xenograft)
[8] = test system: WHIM30 (cells of a triple-negative basal-like breast cancer xenograft)
[9] = test system: HCI13 (cells of an ER-positive luminal breast cancer xenograft)
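Further: PDX cells carrying CMV promoter-driven luciferase, viability read as total photon flux per second by IVIS imaging following D-luciferin, vehicle control 0.1% DMSO.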

Compound | cell viability [1] | cell viability [2] | cell viability [3] | cell viability [4] | cell viability [5] | cell viability [6] | cell viability [7] | cell viability [8] | cell viability [9]
C[C@@H]1C[C@H]2[C@H]3CCC4=CC(=O)C=C[C@]4(C)[C@@]3(F)[C@@H](O)C[C@]2(C)[C@@]1(O)C(=O)CO [Dexamethasone (DHAP)] | 128 ± 28 | 138 | 148 ± 54 | 114 | 180 | 168.4 ± 1.4 | 83.4 ± 20 | 189 ± 29 | –
O=C(Nc1c(Cl)cncc1Cl)c1ccc(OC(F)F)c(OCC2CC2)c1 [Roflumilast] | 150 ± 8.4 | 145 | 118 ± 55 | 124 | 196 | 119 ± 10 | 104 ± 15 | 151 ± 5.7 | –
Cc1ccc(C)c(OCCCC(C)(C)C(=O)O)c1 [Gemfibrozil] | 99.9 ± 25 | 118 | 131 ± 54 | 112 | – | 124 ± 17 | 98.3 ± 12 | – | –
CC1CC2C3CCC4=CC(=O)C=CC4(C)C3(F)C(O)CC2(C)C1(O)C(=O)CO (stereo not given) [Betamethasone] | 130 ± 41 | 177 | 145 ± 32 | 175 | – | 183 ± 2.4 | 130 ± 27 | 184 ± 37 | –
CC(C)n1c(C=CC(O)CC(O)CC(=O)[O-])c(-c2ccc(F)cc2)c2ccccc21.[Na+] (stereo not given) [Fluvastatin Sodium] | 91.3 ± 15 | 135 | 61.2 ± 11 | – | 135 | 54.9 ± 4.7 | 59.6 ± 0.62 | 113 ± 11 | –
CC1CC2C3CC(F)C4=CC(=O)C=CC4(C)C3(F)C(O)CC2(C)C1(O)C(=O)CO (stereo not given) [Flumethasone] | 144 ± 49 | 180 | 140 ± 56 | 145 | – | 166 ± 22 | 93.2 ± 12 | 163 ± 5.2 | –
CCC(=O)OCC(=O)C1(OC(=O)CC)C(C)CC2C3CCC4=CC(=O)C=CC4(C)C3(F)C(O)CC21C (stereo not given) [Betamethasone Dipropionate] | 126 ± 23 | 138 | 150 ± 25 | 136 | – | 147 ± 14 | 92.3 ± 26 | – | –
O=C([O-])CC(O)CC(O)C=Cc1c(C2CC2)nc2ccccc2c1-c1ccc(F)cc1.O=C([O-])CC(O)CC(O)C=Cc1c(C2CC2)nc2ccccc2c1-c1ccc(F)cc1.[Ca+2] (stereo not given) [Pitavastatin Calcium] | 83.9 ± 10 | 78.4 | 53.9 ± 27 | – | 113 | 50.2 ± 1.3 | 67.8 ± 23 | 93.3 ± 4.9 | 148 ± 27
C#CC1(O)CCC2C3CCc4cc(O)ccc4C3CCC21C (stereo not given) [Ethinyl Estradiol] | 107 ± 7.8 | 119 | 103 ± 15 | 102 | 93.3 | 84 ± 3.5 | 107 ± 25 | 109 ± 21 | –
CCc1c2c(nc3ccc(OC(=O)N4CCC(N5CCCCC5)CC4)cc13)-c1cc3c(c(=O)n1C2)COC(=O)[C@]3(O)CC [Irinotecan HCl Trihydrate] | 70.8 ± 22 | 165 | 120 ± 25 | – | 105 | 104 ± 17 | 68 ± 3.8 | 107 ± 19 | 114 ± 15
CCCCC(=O)OC1(C(=O)CO)C(C)CC2C3CCC4=CC(=O)C=CC4(C)C3(F)C(O)CC21C (stereo not given) [Betamethasone Valerate] | 120 ± 12 | 169 | 148 ± 34 | 124 | – | 161 ± 9.9 | 88.9 ± 29 | 194 ± 17 | –
CC12CCC3c4ccc(O)cc4CCC3C1CCC2O (stereo not given) [Estradiol] | 99.8 ± 4.7 | 111 | 91.4 ± 4.4 | 93 | 91.4 | 85.9 ± 4.8 | 108 ± 28 | 74.2 ± 6.9 | –
CCC(=O)OC1(C(=O)CCl)C(C)CC2C3CC(F)C4=CC(=O)C=CC4(C)C3(F)C(O)CC21C (stereo not given) [Halobetasol Propionate] | 159 ± 6.9 | 152 | 133 ± 96 | 133 | – | 191 ± 18 | 113 ± 9.6 | – | –
CC(=O)OCC(=O)[C@@]12OC(C)(C)O[C@@H]1C[C@H]1[C@@H]3C[C@H](F)C4=CC(=O)C=C[C@]4(C)[C@@]3(F)[C@@H](O)C[C@@]12C [Fluocinonide] | 75.9 ± 53 | 179 | 127 ± 39 | 129 | – | 156 ± 2.6 | 94.6 ± 31 | 175.6 ± 0.94 | –
CC1(C)O[C@@H]2C[C@H]3[C@@H]4CCC5=CC(=O)C=C[C@]5(C)[C@@]4(F)[C@@H](O)C[C@]3(C)[C@]2(C(=O)CO)O1 [Triamcinolone Acetonide] | 147.2 ± 1.3 | 171 | 183 ± 20 | 111 | – | 198 ± 18 | 89.1 ± 12 | – | –
CC(=O)OCC(=O)[C@@]12N=C(C)O[C@@H]1C[C@H]1[C@@H]3CCC4=CC(=O)C=C[C@]4(C)[C@H]3[C@@H](O)C[C@@]12C [Deflazacort] | 107 ± 38 | 141 | 137 ± 32 | 133 | – | – | 119 ± 14 | 145 ± 3.2 | –
CC12C=CC(=O)C=C1CCC1C3CC(O)C(O)(C(=O)CO)C3(C)CC(O)C12F (stereo not given) [Triamcinolone] | 117 ± 18 | 176 | 112.2 ± 0.86 | 130 | – | 121 ± 8.9 | 121 ± 18 | 185 ± 5.1 | –
NCCC(O)(P(=O)(O)O)P(=O)(O)O [Pamidronate] | 167 ± 8.5 | 112 | 56 ± 19 | 144 | – | 137 ± 19 | – | 143.9 ± 0.96 | –
CC(=O)OCC(=O)C1(O)CCC2C3CCC4=CC(=O)C=CC4(C)C3C(O)CC21C (stereo not given) [Prednisolone Acetate] | 119 ± 47 | 185 | 134 ± 37 | 123 | – | 152.4 ± 0.65 | 97.2 ± 1.2 | 182 ± 22 | –
Nc1nc(NC2CC2)c2ncn(C3C=CC(CO)C3)c2n1 (stereo not given) [Abacavir] | 173 ± 35 | – | – | 118 | 121 | – | 179 ± 28 | – | 193 ± 30
COc1ccc(-c2cc(=O)c3c(O)cc(O)cc3o2)cc1O [Diosmetin] | 169 ± 46 | – | 170 ± 120 | – | 181 | – | – | – | –
CC1(C)CCC(CN2CCN(c3ccc(C(=O)NS(=O)(=O)c4ccc(NCC5CCOCC5)c([N+](=O)[O-])c4)c(Oc4cnc5[nH]ccc5c4)c3)CC2)=C(c2ccc(Cl)cc2)C1 | 83.9 ± 55 | – | 61.5 ± 30 | 68.4 | 80 | 101 ± 14 | 151 ± 32 | 99.4 ± 53 | 129 ± 10
OCC1OC(Oc2cc(O)cc(C=Cc3ccc(O)cc3)c2)C(O)C(O)C1O (stereo not given) [Polydatin] | 155 ± 18 | – | 113 ± 15 | 142 | 195 | – | 109 ± 35 | – | 99.9 ± 1.1

Compound | cell viability [1] | cell viability [2] | cell viability [3] | cell viability [4] | cell viability [5] | cell viability [6] | cell viability [7] | cell viability [8] | cell viability [9]
CNCCc1ccccn1.Cl.Cl [Betahistine 2HCl] | – | 134 | 103 ± 23 | 140 | – | 133 ± 48 | 93.5 ± 30 | 186 ± 14 | 89.7 ± 17
CCCc1nc(C(C)(C)O)c(C(=O)OCc2oc(=O)oc2C)n1Cc1ccc(-c2ccccc2-c2nn[nH]n2)cc1 [Olmesartan medoxomil] | – | 150 | 110 ± 1.2 | 162 | 182 | 168 ± 28 | 105 ± 20 | 177 ± 30 | 128 ± 2.5
CC(=O)c1c(C)c2cnc(Nc3ccc(N4CCNCC4)cn3)nc2n(C2CCCC2)c1=O.O=S(=O)(O)CCO | 154 ± 77 | – | 78 ± 29 | 154 | 180 | 105 ± 7.7 | 103 ± 13 | 145 ± 2.8 | 179 ± 75
Cn1cnc2c(F)c(Nc3ccc(Br)cc3Cl)c(C(=O)NOCCO)cc21 [AZD6244 (Selumetinib)] | – | 83.9 | 82.9 ± 23 | 112 | – | 84.4 ± 13 | 79.7 ± 8.5 | – | 92.21 ± 0.79
CN(C)Cc1c(C(=O)NCCOc2ccc(C(=O)NO)cc2)oc2ccccc12 | – | 128 | 70.8 ± 49 | 9.68 | – | – | 80.6 ± 8.5 | – | 56.1 ± 17
Cc1[nH]c2ccccc2c1CCNCc1ccc(C=CC(=O)NO)cc1 [Panobinostat (LBH589)] | – | 130 | 68.3 ± 34 | – | – | – | 36.5 ± 3 | – | 45 ± 8.7
O=c1oc2cc(O)ccc2s1 [Tioxolone] | 115.5 ± 0.72 | – | 87.9 ± 13 | 96.8 | 172 | 109.1 ± 0.84 | 129 ± 28 | 145 ± 30 | 85.9 ± 17
CCN(CC)CCNC(=O)c1ccc(N)cc1.Cl [Procainamide HCl] | 110 ± 3.9 | – | 108 ± 4.1 | 95.8 | 116 | 100 ± 7.8 | 110 ± 10 | 197 ± 10 | 98 ± 2.4
O=c1[nH]c(=O)n(C2CC(O)C(CO)O2)cc1I (stereo not given) [Idoxuridine] | 165 ± 77 | – | 106 ± 8.6 | 106 | 129 | 112 ± 6.1 | – | 116.3 ± 1.1 | –
CC(=O)OCC(=O)C1CCC2C3CCC4=CC(=O)CCC4(C)C3CCC12C (stereo not given) [Deoxycorticosterone acetate] | – | 132 | 95.7 ± 46 | 112 | 135 | 139 ± 19 | 140 ± 10 | 164 ± 12 | 141 ± 23
O=c1c(-c2ccc(O)cc2)coc2cc(O)ccc12 [Daidzein] | 146 ± 37 | 155 | – | 114 | 180 | 149 ± 13 | 119 ± 7.2 | – | –
N#CCC(C1CCCC1)n1cc(-c2ncnc3[nH]ccc23)cn1 (stereo not given) | – | 185 | 106 ± 19 | 129 | 106 | 117.7 ± 0.47 | 134 ± 12 | 187.4 ± 1.7 | 76.1 ± 14
Cc1cnc(Nc2ccc(OCCN3CCCC3)cc2)nc1Nc1cccc(S(=O)(=O)NC(C)(C)C)c1 | – | 173 | 133 ± 44 | 138 | 161 | 196 ± 55 | 43.8 ± 0.93 | – | 61.6 ± 12
O=C(O)C1=CC(=NNc2ccc(S(=O)(=O)Nc3ccccn3)cc2)C=CC1=O [Sulfasalazine] | – | 124 | 119 ± 9.1 | 137 | 180 | 100 ± 5 | 105 ± 8.7 | 181 ± 26 | 161 ± 27
Nc1ccccc1NC(=O)c1ccc(CNc2nccc(-c3cccnc3)n2)cc1 [Mocetinostat (MGCD0103, MG0103)] | – | 87 | 78.4 ± 73 | 5.73 | – | – | 109 ± 13 | – | 150 ± 160
C#Cc1cccc(Nc2ncnc3cc(OC)c(OCCCCCCC(=O)NO)cc23)c1 | – | 105 | 22.1 ± 10 | 4.55 | – | – | 44.4 ± 5 | – | 77.52 ± 0.49
OCC1OC(O)C(O)C(O)C1O [Dextrose (D-glucose)] | 123.4 ± 0.67 | – | 106 ± 1.3 | 125 | 110 | 88.77 ± 0.6 | 105 ± 3.9 | 153 ± 12 | 124 ± 6.9
O=C(C=Cc1cccc(S(=O)(=O)Nc2ccccc2)c1)NO [Belinostat (PXD101)] | – | 104 | 39.6 ± 33 | 6.42 | – | – | 43.7 ± 1.1 | – | 55.1 ± 25
CO[C@H]1C[C@@H]2CC[C@@H](C)[C@@](O)(O2)C(=O)C(=O)N2CCCC[C@H]2C(=O)O[C@H]([C@@H](C)C[C@@H]2CC[C@@H](OCCO)[C@H](OC)C2)CC(=O)[C@H](C)/C=C(\C)[C@@H](O)[C@@H](OC)C(=O)[C@H](C)C[C@H](C)/C=C/C=C/C=C/1C [Everolimus (RAD001)] | – | 69.8 | 27.5 ± 4 | 102 | 179 | 55.2 ± 9.9 | 41.9 ± 4.8 | 160 ± 35 | 54.91 ± 0.39
Nc1ccccc1NC(=O)c1ccc(CNC(=O)OCc2cccnc2)cc1 [Entinostat (MS-275,SNDX-275)] | – | 109 | 119 ± 130 | – | – | – | 75.7 ± 17 | – | 58.7 ± 7.4
O=C(C=CC=Cc1ccc2c(c1)OCO2)N1CCCCC1 [Piperine] | 158 ± 4 | – | – | 134 | 131 | – | 117 ± 0.57 | 111.83 ± 0.044 | –
COc1ccccc1Oc1c(NS(=O)(=O)c2ccc(C(C)(C)C)cc2)nc(-c2ncccn2)nc1OCCO.O [Bosentan Hydrate] | – | 124 | 87.8 ± 26 | 101 | – | 125 ± 8.9 | 87.1 ± 8.3 | 184 ± 2.7 | 172 ± 36
Nc1nc(NC2CC2)c2ncn(C3C=CC(CO)C3)c2n1.O=S(=O)(O)O (stereo not given) [Abacavir sulfate] | 161 ± 13 | – | – | 139 | 157 | 196 ± 5.3 | 128 ± 5.2 | – | 134 ± 16
